This is an account of results in PubChem BioAssay AID1672 (Johns Hopkins Ion Channel Center, 2009).

Hit rate of the full screen: of about 310,000 compounds, about 2,600 (0.84%) were called active. Only a selection was taken, and actives are over-represented in it overall. A number with no mark means an inactive call.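 How the source made its calls: active means fluorescence ratio B-score at or below minus 3 SD of library scores, with starting-brightness B-score within 2 SD (cut at about -4.2 in these data); inactive means the rest.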

The target in the assay is Inward rectifier potassium channel 2 (Mus musculus) (UniProt P35561). As to the kind of experiment: inhibitors of mouse Kir2.1 inward-rectifier potassium channel (AID 1672).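 Further: channel flux triggered by added potassium and thallium sulfate stimulus; B-score of peak minus minimum fluorescence over baseline after thallium stimulus; more negative B-score means stronger Kir2.1 block with less thallium influx.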 As to conditions: HEK293-Kir2.1, FluxOR thallium flux fluorescence; at 10 µM; stronger effect = lower value.
Sequence of Inward rectifier potassium channel 2 (Mus musculus) (P35561 whole entry, looked up): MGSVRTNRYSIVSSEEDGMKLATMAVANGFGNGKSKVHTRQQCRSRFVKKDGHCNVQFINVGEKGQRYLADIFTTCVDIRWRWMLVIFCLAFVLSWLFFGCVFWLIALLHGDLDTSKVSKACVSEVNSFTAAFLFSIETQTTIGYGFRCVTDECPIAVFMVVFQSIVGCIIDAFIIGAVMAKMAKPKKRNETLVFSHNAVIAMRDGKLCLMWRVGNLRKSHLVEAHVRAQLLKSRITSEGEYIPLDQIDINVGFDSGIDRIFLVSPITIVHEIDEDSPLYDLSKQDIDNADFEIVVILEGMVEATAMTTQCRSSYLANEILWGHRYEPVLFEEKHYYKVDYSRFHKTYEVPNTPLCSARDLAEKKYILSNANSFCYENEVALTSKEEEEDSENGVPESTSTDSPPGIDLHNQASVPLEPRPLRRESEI
For `Cc1[nH][nH]c(=O)c1C(c1ccc2c(c1)OCO2)c1c(C)[nH][nH]c1=O`, the B-score is -0.12.
The value for `C/C(=N\NC(=O)COc1ccc(C)cc1[N+](=O)[O-])c1ccc2c(c1)OCCO2` was 0.54; that for `O=C(NC(Cc1ccccc1)C(=O)N1CCCC(C(F)(F)F)C1)c1ccccc1` (stereo not given) was -0.03.
The value for `COc1ccc(NC(=O)CN(C)C(=O)c2ccc(NC3CC3)c([N+](=O)[O-])c2)cc1` was 0.91; that for `CC1CCN(c2ccc(-c3ccc(NC(=O)c4ccco4)cc3)nn2)CC1` was 2.11; that for `COc1cccc(CN(C)CC2CCCN(CCc3ccc(Cl)cc3)C2)c1OC` (stereo not given) was -8.2 (active).
The value for `Cc1ccc(C(=O)NNC(=O)C(C)Oc2ccc3ccccc3c2)o1` (stereo not given) was 0.32; that for `CC1(C)C/C(=N/Nc2ccc([N+](=O)[O-])cc2[N+](=O)[O-])C(C)(C)O1` was -0.99; that for `C[C@H](NC(=O)OC(C)(C)C)c1nnc(SCC(N)=O)o1` was -0.34.
For `COc1ccc2c(c1)C(C)=CC(C)(C)N2C(=O)CNCc1ccc2c(c1)OCO2`, the B-score is -6.62 (active).
As to `Cc1cc(C)c(S(=O)(=O)c2ccc(F)cc2C)c(=O)[nH]1`, the B-score was 0.31.
The value for `CCNC(=S)Nc1cccc(Cl)c1C` was 0.45; that for `COc1cccc(CNCCc2c[nH]c3ccccc23)c1OCc1ccccc1F` was -12 (active); that for `O=S(=O)(O)Oc1c[nH]c2ccccc12` was 0.01.
The value for `O=Cc1ccc(Oc2cccc(C(F)(F)F)c2)nc1` was 0.35.
The value for `c1ccc(-c2ccc(OCCN3CCOCC3)cc2)cc1` was -0.1.
Regarding `COc1cccc(CC2(CO)CCCN(Cc3ccc(OC(F)F)cc3)C2)c1` (stereo not given), the B-score was -1.05.
The value for `CC(C)(C)C(=O)Cn1c(NCCO)nc2ccccc21` was -0.4; that for `COc1ccc(NS(=O)(=O)c2ccc(C)c(C(=O)N(C)Cc3ccc(OC)cc3OC)c2)cc1` was 0.75.
`O=C(Nc1cc(Cl)ccc1N1CCOCC1)c1ccc(N2CCCC2=O)cc1`: the B-score is -0.11.
The value for `O=C(COC(=O)c1ccc(F)cc1)Nc1nc2ccc([N+](=O)[O-])cc2s1` was -0.31; that for `Cc1onc(-c2ccccc2Cl)c1C(=O)OCc1nnc(-c2ccccc2)o1` was 0.59; that for `COc1ccc(NC(=O)CSc2nnc(Cc3ccccc3)c(=O)n2N)cc1` was -1.28.
The value for `CCCc1nc(SCC(=O)Nc2ccc(S(=O)(=O)N(C)C)cc2)c2ccccc2n1` was 0.71; that for `CC1C(=O)N2CCCc3cc(S(=O)(=O)NCc4ccc(F)cc4)cc1c32` (stereo not given) was -0.21; that for `c1ccc(Cc2ccc(OCCn3ccnc3)cc2)cc1` was -1.84.
The value for `CC(C)Sc1nnc([C@H](Cc2ccccc2)NC(=O)OC(C)(C)C)o1` was -0.51.
As for `Cc1ccc(NC(=O)COc2coc(CN3CCc4ccccc4C3)cc2=O)cc1Cl`, the B-score was -0.37.
The value for `CC1(C)Oc2ccc3ccc(=O)oc3c2/C(=N/O)C1=O` was -3.77.
On to `Cc1noc(C)c1CSCC(=O)Nc1ccc(Br)cc1Cl`, for which the B-score was 0.74.
The value for `CCCCN1C(N)=NC[C@@H]1Cc1ccccc1` was 1.05; that for `CCN(CC(=O)Nc1cc(Cl)ccc1C)C(=O)CSCc1ccc(C)cc1` was -4.45 (active); that for `CCc1noc(C)c1C(=O)Oc1ccc(N(C)S(=O)(=O)c2ccc(C)c(C)c2)cc1` was -0.66.
Turning to `Cc1ccc(S(=O)(=O)N2CCN(C(=O)Cc3sc(C)nc3-c3ccc(F)cc3)CC2)c(C)c1`, the B-score was -0.03.
Take `Cc1nnnn1/C(=C\c1ccccc1)C(=O)OCC(=O)N1CC2(C)CC1CC(C)(C)C2` (stereo not given): the B-score is -4.63 (active).
The value for `CCOC(=O)C(C)Sc1nnc(CSc2nc3nc(C)cc(C)n3n2)o1` (stereo not given) was 0.45; that for `CCn1cc(CCC(=O)NCc2ccc(F)cc2)c2ccccc21` was -6.18 (active); that for `COC(=O)c1ccc(NC(=O)c2ccccc2NS(=O)(=O)c2ccccc2)cc1` was -0.07.
The value for `O=C(O)CN1CCN(C(c2ccccc2)c2ccccc2)CC1` was 0.58; that for `COc1ccccc1-c1n[nH]c2c1[C@H](C)CC[C@H]2C(C)C` was -5.83 (active); that for `CC(C)COc1ccc(C(=O)OCC(=O)NCCC2=CCCCC2)cc1` was -0.32.
With `COc1cc(CNCc2cccs2)cc(Br)c1OC`, the B-score is -1.78.
The value for `O=C(/C=C/c1ccc2c(c1)OCO2)NCc1ccc(F)cc1` was -0.53; that for `CCN(CC)c1ccc(S(=O)(=O)N2CCCCC2)cc1NC(=O)C1=COCCO1` was 1.68.
The value for `COc1ccccc1CN(C)C(=O)C1(c2ccc(Cl)cc2)CC1` was -7.43 (active).
The value for `C=CCc1cc(C)ccc1OCCCn1ccnc1` was 0.46; that for `CCOc1ccc(NC(=O)COc2ccc(C(=O)N3CCC(C(N)=O)CC3)cc2OC)cc1` was 1.65.
For `COc1ccc(NC(=S)NCCN2CCC(C)CC2)cc1`, the B-score is -1.95.
As to `Cc1ccc(OCc2nc3ccccc3n2C)cc1`, the B-score was -0.43.
In the case of `CCOc1ccc(S(=O)(=O)Nc2cccc(C(=O)NCC3(N4CCCCC4)CCCCC3)c2)cc1`, the B-score is -0.12.
The value for `CC(C)CN(C(=O)Cn1c(=O)cnc2ccccc21)C1CCS(=O)(=O)C1` (stereo not given) was -2.2; that for `CC(C)N(C(=O)c1ccc(-c2ccccc2F)cc1)C(C)C` was -0.06; that for `CC(Oc1ccc(F)cc1)C(=O)Nc1ccccc1C(=O)NC1CC1` (stereo not given) was -5.66 (active).
The value for `CSCC(=O)N1CCCC(C(=O)c2cc(F)ccc2F)C1` (stereo not given) was 1.27.
In the case of `Cn1cccc1-c1nc2ccccc2n1C`, the B-score was -0.13.
The value for `OCc1ccc(-c2ccccc2)c(-c2ccccc2)c1` was -1.83.
As to `O=C(Nc1cnn(Cc2ccc(Cl)cc2)c1)C1CCCC1`, the B-score was -1.43.
The value for `CC(=O)c1ccc(S(=O)(=O)NC2CC(=O)N(c3ccc4c(c3)OCCO4)C2)cc1` (stereo not given) was 2.09; that for `O=C(Nc1cccc(-c2cccc(Cl)c2)c1)C1CCN(C2CCC2)CC1` was -4.84 (active); that for `COc1ccc(C)cc1S(=O)(=O)Nc1cc2c3c(c1)CCC(=O)N3CCC2` was 0.54.
